Assay results as given in PubChem BioAssay.
The source made the active and inactive calls. Unless noted, how the calls were made is not given here.

Key:
[1] = resazurin metabolic signal in HepG2 cells – cell-based, resazurin fluorescence, 24 h, PK04 Diversity Set, profiling panel (AID 1172); details: HepG2 viability, higher = more signal; further: test concentration not given here
[2] = budding yeast growth changes without added modifier – OD600, strain BY4716, 24 h, basal condition, primary screen (AID 1173); details: S. cerevisiae BY4716 growth, OD600, 24 h; higher = more signal, called active from +8 up or from −8 down
[3] = viability profiling in MM1S myeloma cells – cell-based, resazurin fluorescence, basal, 24 h, PK04 Diversity Set, profiling panel (AID 1174); details: higher = more signal, called active from +8 up or from −8 down;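 further: MM1S multiple myeloma cell line; test concentration not given here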
[4] = biological target: Dihydroorotate dehydrogenase (quinone), mitochondrial (Plasmodium falciparum (isolate 3D7)) (UniProt Q08210); assay: inhibition of P. falciparum DHODH – biochemical, C-terminal His tag, absorbance 600 nm, primary screen (AID 1175); details: PfDHODH enzyme, DCIP absorbance 600 nm; higher = more signal, called active from +8 up or from −8 down;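 further: recombinant parasite enzyme with a five histidine tag at its C terminus; test concentration not given here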
Chain of Dihydroorotate dehydrogenase (quinone), mitochondrial (Plasmodium falciparum (isolate 3D7)) (Q08210 whole entry, looked up): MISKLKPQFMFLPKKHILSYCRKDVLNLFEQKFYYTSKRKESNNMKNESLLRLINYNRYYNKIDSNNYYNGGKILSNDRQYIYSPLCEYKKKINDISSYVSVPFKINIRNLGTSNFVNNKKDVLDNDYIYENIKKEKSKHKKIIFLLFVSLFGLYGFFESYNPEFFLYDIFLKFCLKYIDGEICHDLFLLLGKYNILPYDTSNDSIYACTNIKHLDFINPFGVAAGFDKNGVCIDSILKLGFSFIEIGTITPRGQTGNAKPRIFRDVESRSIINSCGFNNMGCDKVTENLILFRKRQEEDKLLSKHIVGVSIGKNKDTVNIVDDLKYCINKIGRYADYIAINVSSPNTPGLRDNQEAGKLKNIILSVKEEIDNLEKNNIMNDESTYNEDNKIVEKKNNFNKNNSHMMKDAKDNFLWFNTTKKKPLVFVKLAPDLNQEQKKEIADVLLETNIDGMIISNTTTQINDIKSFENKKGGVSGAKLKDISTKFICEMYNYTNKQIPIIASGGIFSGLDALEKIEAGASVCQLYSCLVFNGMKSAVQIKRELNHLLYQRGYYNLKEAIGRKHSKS

[5] = inhibition of PAO1 biofilm formation – strain PAO1, LB-PBS medium, absorbance 600 nm, primary screen (AID 1176); further: test concentration not given here; details: P. aeruginosa PAO1 growth/biofilm, A600, 12 h; higher = more signal
[6] = growth modulation of vineyard yeast isolate – strain RM11-1a, OD600, basal, 24 h, primary screen (AID 1177);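 further: cultures grown under basal conditions with no added stressor; test concentration not given here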; details: S. cerevisiae RM11-1a growth, OD600, 24 h; higher = more signal, called active from +8 up or from −8 down
[7] = growth of efflux-deficient E. coli DRC39 – strain DRC39, OD650, 24 h, E. coli filamentation inducers, primary screen (AID 1178);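 further: growth measured as culture turbidity by optical density at 650 nm; test concentration not given here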; details: E. coli DRC39 acrAB, higher = more signal, called active from +8 up or from −8 down
[8] = growth of efflux-deficient E. coli DRC39 – strain DRC39, OD650, 48 h, E. coli filamentation inducers, primary screen (AID 1179);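 further: screen aims at cell division blockers that make cells filament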; details: E. coli DRC39 delta-acrAB growth, higher = more signal, called active from +8 up or from −8 down
[9] = viability profiling in RPMI8226 myeloma cells – cell-based, resazurin fluorescence, basal, 24 h, PK04 Diversity Set, profiling panel (AID 1180); details: higher = more signal;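 further: RPMI8826 multiple myeloma cell line at 5000 cells per well; test concentration not given here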
[10] = biological target: E3 ubiquitin-protein ligase XIAP (Homo sapiens) (UniProt P98170); assay: small molecules binding XIAP protein – biophysical, small-molecule microarray, fluorescence 635 nm, primary screen (AID 1181); details: higher = more signal;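 further: score merges 667 nm emission and signal to noise over triplicate slides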
Chain of E3 ubiquitin-protein ligase XIAP (Homo sapiens) (P98170 whole entry, looked up): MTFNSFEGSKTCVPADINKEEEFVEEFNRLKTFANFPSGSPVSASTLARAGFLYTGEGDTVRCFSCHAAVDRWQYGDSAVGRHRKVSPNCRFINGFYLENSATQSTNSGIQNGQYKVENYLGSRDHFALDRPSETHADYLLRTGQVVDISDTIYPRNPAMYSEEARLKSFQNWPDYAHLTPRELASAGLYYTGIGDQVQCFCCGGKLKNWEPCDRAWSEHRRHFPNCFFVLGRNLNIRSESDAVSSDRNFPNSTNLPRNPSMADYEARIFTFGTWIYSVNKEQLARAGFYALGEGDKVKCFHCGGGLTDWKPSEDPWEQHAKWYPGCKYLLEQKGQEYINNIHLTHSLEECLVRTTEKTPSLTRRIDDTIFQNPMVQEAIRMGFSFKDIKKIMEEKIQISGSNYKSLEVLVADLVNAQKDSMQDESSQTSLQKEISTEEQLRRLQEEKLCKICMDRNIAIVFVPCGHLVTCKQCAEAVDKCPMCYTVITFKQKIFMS

SMILES | z-score [1] | z-score [2] | z-score [3] | composite z-score [4] | z-score [5] | z-score [6] | z-score [7] | z-score [8] | z-score [9] | composite z-score [10]
CC(C)=CCCC(C)=CC(O)C1C=CC2C(=O)N(C)C(=O)C2N1Nc1ccccc1 (stereo not given) | -1.34 | -4.94 (inactive) | -1.37 (inactive) | 0.0684 (inactive) | 1.51 (inactive) | 0.938 (inactive) | -0.261 (inactive) | 0.0052 (inactive) | -2.03 | 0.123
O=C(CS)NCCCCCCNC(=O)[C@@H]1C[C@@H]2C(=O)N[C@@H](Cc3ccccc3)C(=O)N2[C@@H]1c1cccc(OCCO)c1 | 0.531 | 0.49 (inactive) | -0.137 (inactive) | -0.0547 (inactive) | 0.255 (inactive) | 0.0598 (inactive) | 0.051 (inactive) | 0.0288 (inactive) | -0.549 | 0.0264
COc1ccc(C#Cc2ccc3c(c2)[C@]2(C(=O)N3)[C@H](c3ccccc3OCCO)N3[C@H](c4ccccc4)[C@H](c4ccccc4)OC(=O)[C@H]3[C@@H]2C(=O)Nc2nc3ccccc3s2)cc1 | -0.927 | 1.35 (inactive) | -0.545 (inactive) | -30.7 (active) | 2.77 (inactive) | 2.93 (inactive) | 0.0225 (inactive) | 0.132 (inactive) | -1.76 | 0.0471
COC(=O)[C@@]1(Cc2ccc(OC)cc2)[C@H]2c3cc(C(=O)N(C)C)n(Cc4ccccn4)c3C[C@H]2CN1C(=O)c1ccccc1 | -0.961 | 1.28 (inactive) | -1.24 (inactive) | 1.02 (inactive) | 0.976 (inactive) | 0.607 (inactive) | -1.13 (inactive) | -0.6 (inactive) | -0.838 | 0.155
C[N+](C)(C)CCCC[C@@H]1NC(=O)[C@H]2C[C@@H](C(=O)NCCCCCCNC(=O)CS)[C@@H](c3cccc(OCCO)c3)N2C1=O | -0.191 | 0.578 (inactive) | -0.0499 (inactive) | 0.459 (inactive) | -0.0896 (inactive) | 0.293 (inactive) | 0.474 (inactive) | 0.645 (inactive) | -0.442 | -0.227
COC(=O)C[C@H]1O[C@]2(C(=O)N(C)c3ccccc32)[C@@H](C)[C@@H]1[Si](C)(C)F | 0.951 | -2.55 (inactive) | 1.55 (inactive) | -1.49 (inactive) | 0.908 (inactive) | -2.64 (inactive) | 1.51 (inactive) | 0.847 (inactive) | 2.42 | 0.103
O=C(OCc1ccccc1)C1=CCC2c3[nH]c4ccccc4c3C(=O)C1N2S(=O)(=O)c1ccccc1[N+](=O)[O-] (stereo not given) | -0.106 | 1.57 (inactive) | -1.2 (inactive) | -0.386 (inactive) | 0.381 (inactive) | 0.714 (inactive) | -1.04 (inactive) | -1.43 (inactive) | -0.878 | -0.113
CC(C)N1C(=O)[C@@]2(Cc3ccccc31)c1ccccc1C(=O)N(Cc1ccccc1Cl)[C@H]2c1ccc(CO)cc1 | 1.07 | -1.87 (inactive) | 0.845 (inactive) | -4.26 (inactive) | 0.31 (inactive) | -1.6 (inactive) | 0.344 (inactive) | 0.659 (inactive) | 1.32 | 0.257
